“And” between values parts separate entries of the source, which are not always exact repeats. Identical values can stand only once. Among all 360,000 compounds or so, about 11,000 (3.1%) were called active. Another 2% or so got no clear call; they are omitted. Rule as the data show it: active = fluorescence intensity above about 16000; inconclusive = no clear call, values can overlap the other calls; inactive = below that. The list comes from a sample in which actives are over-represented; it also holds similar structures and randomly drawn compounds. Some structures have more than one record in an assay (separate samples or runs), and their calls can disagree.
assay: compound fluorescence in toxin protease inhibitor counterscreen, primary screen, artefact control for toxin protease inhibitor project, biochemical, multiplex microsphere, HTS (AID 624483); conditions: compound autofluorescence counterscreen, microsphere flow cytometry; stronger effect = higher value

Row | Structure (SMILES) | fluorescence intensity
1 | CC(=O)NCC(=O)N1CCC(n2nccc2NC(=O)CCCc2ccccc2)CC1 | 6400 (inactive)
2 | O=C(/C=C/c1cccs1)c1cc(Cl)ccc1OC(=O)N1CCOCC1 | 2170 (inactive)
3 | COc1ccc(N2CCN(C(c3cc4ccc(C)cc4[nH]c3=O)c3nnnn3C3CCCC3)CC2)cc1 (stereo not given) | 24400 (active)
4 | Oc1ccc(CNc2ccccc2O)cc1 | 3590 (inactive)
5 | CC(C)(C)OC(=O)N(Cc1ccccc1)Cc1ccc(OCc2cccc(NC(=O)c3ccccc3)c2)cc1 | 3640 (inactive)
6 | Nc1c(-c2ccc(F)cc2)cnc2ncnn12 | 6020 (inactive)
7 | CC(C)(C)c1ccc(CN2C(=O)c3ccccc3S2(=O)=O)cc1 | 3970 (inactive)
8 | Cc1csc(SCC(=O)Nc2ccc(C)c(S(=O)(=O)N(C)C)c2)n1 | 3940 (inactive)
9 | CC1(Cc2ccccc2C#N)C(=O)Nc2ccc(-c3ccc4[nH]ccc4c3)cc21 (stereo not given) | 3220 (inactive)
10 | CC(=O)Oc1ccc(Cn2c(C)c(C(=O)NCc3ccc(C#N)cc3)sc2=O)cc1 | 5590 (inactive)
11 | O=C(NC(=S)Nc1ccccc1N1CCCCC1)c1ccc(F)cc1 | 6710 (inactive)
12 | Cc1noc(C)c1C(=O)NCC1COc2ccccc2O1 (stereo not given) | 6410 (inactive)
13 | CCOC(=O)N1CCN(C(=O)c2cn(C)c3ccc(S(=O)(=O)N4CCCC4)cc3c2=O)CC1 | 19900 (active)
14 | Brc1ccc(C2CC(c3ccccc3)=Nc3ccccc3N2)cc1 (stereo not given) | 2950 (inactive)
15 | O=C(NCc1ccccc1Cl)C1CCN(S(=O)(=O)N2CCOCC2)CC1 | 5690 (inactive)
16 | O=C(Nc1ccccc1C(=O)O)c1ccc(N2C(=O)C3CC=CCC3C2=O)cc1 (stereo not given) | 4170 (inactive)
17 | CC(=O)Nc1ccc(CNc2nc(NCCN(C)C)nc3cc(-c4ccccc4)sc23)cc1 | 3970 (inactive)
18 | Cc1cc(=O)oc2c3c(cc(OCC(=O)NCC(O)c4ccccc4)c12)OC(C)(C)CC3 (stereo not given) | 5100 (inactive)
19 | Cc1ccc(-n2nc3cc(C)c(NC(=O)c4cccnc4)cc3n2)cc1 | 3240 (inactive)
20 | COc1ccc(-c2csc(C(O)c3cccc(Cl)c3)n2)cn1 (stereo not given) | 3880 (inactive)
21 | COc1ccc(C(=O)C(C)OC(=O)c2cccc(S(=O)(=O)Nc3c(C)n(C)n(-c4ccccc4)c3=O)c2)cc1 (stereo not given) | 3490 (inactive)
22 | Cn1c(=O)c2c(nc(CN3CCOCC3)n2Cc2ccccc2)n(C)c1=O | 9090 (inactive)
23 | CN1C[C@@H](CO)O[C@@H](n2cnc3c(N4CCN(CCO)CC4)ncnc32)C1 | 3470 (inactive)

Row | Structure (SMILES) | fluorescence intensity
24 | COc1ccc(C(=O)CCC(=O)Nc2cccnc2)c(OC)c1 | 5960 (inactive)
25 | O=C(NNS(=O)(=O)c1c(F)cc(F)c(Cl)c1F)C12CC3CC(CC(C3)C1)C2 | 4000 (inactive)
26 | Cc1ccc(S(=O)(=O)c2ccc(Cl)cc2)cc1S(=O)(=O)NC(C(=O)O)C(C)C (stereo not given) | 1970 (inactive)
27 | Cc1cc(OC(C)C(=O)NC2CC(C)(C)NC(C)(C)C2)c2c(C)cc(=O)oc2c1 (stereo not given) | 6440 (inactive)
28 | COC(=O)[C@]12CCCCC=C1N(Cc1cccc3ccccc13)C(=O)[C@H](CC(=O)N1CCOCC1)C2 | 4200 (inactive)
29 | CCOc1ccc(-c2nnn(CC(=O)N3CCN(c4ccc(F)cc4)CC3)n2)cc1OCC | 6120 (inactive)
30 | CCOC(=O)c1ccc2c(c1)nc(C)n2CC | 2830 (inactive)
31 | COc1ccc(CCn2c(O)c(C=NC3CC3)c(=O)[nH]c2=O)cc1OC | 3180 (inactive)
32 | COc1cccc(CNc2nc3cc(-c4csc5ccccc45)sc3c(=O)n2C)c1 | 4090 (inactive)
33 | O=C(NC(c1ccccc1)c1ccccc1)N1CCN(CCO)CC1 | 20400 (active)
34 | CC(C)CN(C(=O)Cn1c(=O)cnc2ccccc21)C1CCS(=O)(=O)C1 (stereo not given) | 7550 (inactive)
35 | O=c1c(-c2ccc(Cl)cc2)[n+]([O-])c2ccccc2n1OCc1nc2ccccc2[nH]1 | 4300 (inactive)
36 | Cc1ccc(CN2CCN(c3ccccc3Cl)CC2)o1 | 3970 (inactive)
37 | COc1ccc(O)c(C=Nc2cc(C)on2)c1 | 22400 (active)
38 | CCCCCCN1CCN(C2CN(Cc3cn(Cc4ccc(F)cc4)nn3)S(=O)(=O)C2)CC1 (stereo not given) | 6160 (inactive)
39 | CSCC(NS(=O)(=O)c1ccc(C)cc1)C(=O)O (stereo not given) | 4880 (inactive)
40 | CC12c3ccccc3C(c3ccccc31)C1C(=O)N(Cc3cccnc3)C(=O)C12 (stereo not given) | 10400 (inactive)
41 | COc1ccc(C)cc1NC(=O)CSc1ccc(Cl)cc1 | 2540 (inactive)
42 | Cc1cc(N2CCN(c3ccc(F)cc3)CC2)n2ncnc2n1 | 3960 (inactive)
43 | COc1cccc(C(=O)OCc2cc(=O)oc3c(C)c(C)ccc23)c1OC | 5450 (inactive)
44 | CN(C)/C=C/c1c(C#N)c(=O)ncn1Cc1ccccc1 | 22600 (active)
45 | COC(=O)c1ccc2nc(C3CCCCC3)c(Cc3cccc(F)c3)n2c1 | 4850 (inactive)
46 | CCCNC(=S)N1CCCC(c2nc3ccccc3[nH]2)C1 (stereo not given) | 4060 (inactive)

Row | Structure (SMILES) | fluorescence intensity
47 | Cc1cc2oc(=O)cc(CN(C)Cc3ccccc3)c2cc1Cl | 6000 (inactive)
48 | COc1cc(CO)c(C2(CO)CCCC2)cc1OC | 2910 (inactive)
49 | N/C(=N\OC(=O)CCC1CCCCC1)c1ccccn1 | 16300 (active)
50 | COc1ccc(-c2cc3c(c4c2ccn4C)C2CCC3C2)cn1 (stereo not given) | 2710 (inactive)
51 | O=C(COc1ncnc2ccccc12)NC(=O)NCc1ccccc1 | 16500 (active)
52 | CN(C(=O)c1c(Cl)cnn1C)C12CC3CC(CC(C3)C1)C2 | 2490 (inactive)
53 | CC(C)C1Cc2[nH][nH]c(=O)c2C(c2ccc(Cl)cc2)O1 (stereo not given) | 5700 (inactive)
54 | COc1ccc(NC(=O)CCS(=O)(=O)c2cc3c(cc2Cl)NC(=O)CO3)cc1OC | 4470 (inactive)
55 | Cc1cc(C)cc(OCC(=O)Nc2cc(NC(=O)COc3cc(C)cc(C)c3)cc(C(=O)O)c2)c1 | 3790 (inactive)
56 | C=CCn1c(COc2ccc(F)cc2)nnc1SCC(=O)Nc1cccc(S(N)(=O)=O)c1 | 4780 (inactive)
57 | CC(=O)NC(c1ccccc1)c1nc(-c2ccccc2C)cs1 (stereo not given) | 3560 (inactive)
58 | CS(=O)(=O)N1CCCCC1c1cc(C(=O)NCc2ccccc2)no1 (stereo not given) | 2870 (inactive)
59 | Cc1ccc2nc(NCCCNC(=O)c3cnccn3)c(C#N)cc2c1 | 20100 (active)
60 | CC1(C)CC(=O)C2=C(C1)N=C1SCCC(=O)N1C2c1ccc(C(F)(F)F)cc1 (stereo not given) | 22500 (active)
61 | CC(C)(C)NS(=O)(=O)c1ccc(NC(=O)C2CCCO2)cc1 (stereo not given) | 3950 (inactive)
62 | CC(=O)N(CC(O)CO)c1c(I)c(C(=O)NCC(O)CO)c(I)c(C(=O)NCC(O)CO)c1I (stereo not given) | 5720 (inactive)
63 | Cc1ccc(SCC(=O)NC(=O)NCc2ccco2)c(C)c1 | 19200 (active)
64 | COc1ccc(C2C(C#N)=C(N)Oc3n[nH]c(C)c32)cc1CN1CCN(c2ccc(F)cc2)CC1 (stereo not given) | 24200 (active)
65 | CCNC(=O)C1CCCN(C(=O)c2cc(F)ccc2C)CC1 (stereo not given) | 3900 (inactive)
66 | Cc1cc(C(=O)N2CCN(c3ccccn3)CC2)c(C)o1 | 21600 (active)
67 | CC(C)(O)C1=C[N+](=O)CC=C1 | 6070 (inactive)
68 | Cc1ccc(-c2c[n+](CC(=O)Nc3ccccc3)c3n2CCC3)cc1 | 3860 (inactive)
69 | Cc1ccc(C(=O)C[n+]2cc(-c3ccccc3)n3c2CCCCC3)cc1 | 25100 (active) and 2670 (inactive)

Row | Structure (SMILES) | fluorescence intensity
70 | CCOc1ccc(-c2nnn(CC(=O)N3CCN(c4ccc(OC)cc4)CC3)n2)cc1OCC | 4250 (inactive)
71 | CCOc1ccc(CN(Cc2ccco2)S(=O)(=O)c2ccc(-n3cnnn3)c(OC)c2)cc1 | 11600 (inactive)
72 | CCOC(=O)[C@]12CCCC=C1N(Cc1ccc3c(c1)OCO3)C(=O)[C@H](CC(=O)NCc1cccs1)C2 | 4370 (inactive)
73 | CS(=O)(=O)N(CC(=O)Nc1ccc(F)cc1)C1CCCCC1 | 3860 (inactive)
74 | CN(CC(=O)NC1CCN(Cc2ccccc2)CC1)S(=O)(=O)c1ccc(Cl)s1 | 4220 (inactive)
75 | O=C(O)CCC(=O)NCc1ccc(C(=O)O)cc1 | 3850 (inactive)
76 | Cc1nnc(SCCCn2c(N3CCCCC3)nc3c2c(=O)[nH]c(=O)n3C)s1 | 20700 (active)
77 | CCOc1ccc(NC(=O)CCS(=O)(=O)c2ccc3c(c2)CCCN3C(=O)CC)cc1 | 10500 (inactive)
78 | CC1(C(=O)NS(=O)(=O)c2cccc(F)c2)CCN1C(=O)c1cccc2ccccc12 (stereo not given) | 2920 (inactive)
79 | CC(=O)N(C1=NCCCS1)c1ccccc1F | 24900 (active)
80 | CCOC(=O)C1CCCN(C(=O)c2ccc(C)c(F)c2)CC1 (stereo not given) | 3730 (inactive)
81 | O=C(NCC1CCCO1)C(C(=O)c1ccccc1)n1cc(Cl)ccc1=O (stereo not given) | 19700 (active)
82 | CCOc1ccc(CCN2C(=S)N([C@@H](CC(C)C)CN3CCC[C@@H]3CN3C(=S)NC[C@@H]3Cc3ccc(O)cc3)C[C@@H]2Cc2ccc(O)cc2)cc1 | 6230 (inactive)
83 | O=C(NC1CCCC1)C1c2ccccc2OCC(=O)N1Cc1ccccc1 (stereo not given) | 5910 (inactive)
84 | Cc1cc(C(=O)OCC(=O)Nc2ccccc2Cl)c(C)o1 | 8500 (inactive)
85 | OC[C@@H]1CN(Cc2ccc(F)cc2)C[C@H](n2cnc3c(NC4CCCC4)ncnc32)O1 | 3760 (inactive)
86 | CCOC(=O)c1ccc(NC(=O)CSc2nnc(COc3ccccc3OC)n2C)cc1 | 23600 (active)
87 | CC(C)c1nc(-c2ccccn2)no1 | 21700 (active)
88 | Cc1nn(CC(=O)NCCc2ccccc2)c(=O)c2cc3occc3n12 | 4600 (inactive)
89 | Cc1cn([C@H]2C[C@H](O)[C@@H](/C=C/C(=O)NCCCc3ccccc3)O2)c(=O)[nH]c1=O | 4330 (inactive)
90 | Cc1ccc(S(=O)(=O)N2CCC(=O)N([C@H](COCc3ccccc3)Cc3ccccc3)CC2)cc1 | 4440 (inactive)

From PubChem BioAssay AID624483 (NMMLSC, 2012)
